Measured values: PubChem BioAssay (NCI)
Compounds without any hit were thinned out: in the full panel of roughly 79,000, 15% have a hit. Values without a mark were called inactive. Active and inactive are the calls of the source. Cut-off read from the data, not from the text of the source: active = growth inhibition above about 70%; inactive = the rest.

Tests used:
[1] = NCI Yeast Anticancer Drug Screen. Data for the rad50 strain (AID 155);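 note: 0% = growth of vehicle-only cultures of the same strain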; conditions: S. cerevisiae rad50 strain growth inhibition, active compounds read high
Outline: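 Inhibition values express reduced yeast growth in compound-treated cultures relative to vehicle-treated controls.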

[2] = NCI Yeast Anticancer Drug Screen. Data for the mec2-1 strain (AID 157); conditions: S. cerevisiae mec2-1 strain, active compounds read high
Outline: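 Compounds were applied to mec2-1 yeast cells. Their growth was then compared with that of vehicle-treated cultures to give growth inhibition.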

[3] = NCI Yeast Anticancer Drug Screen. Data for the sgs1 mgt1 strain (AID 161);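 note: 0% = growth of cultures given vehicle only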; conditions: S. cerevisiae sgs1 mgt1 strain, active compounds read high
Outline: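 Compounds are added to genetically altered yeast, and growth is compared with cultures given vehicle alone to give percent inhibition.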

[4] = NCI Yeast Anticancer Drug Screen. Data for the cln2 rad14 strain (AID 165);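 note: 0% = growth equal to vehicle treated cultures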; conditions: S. cerevisiae cln2 rad14 strain, active compounds read high
Outline: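 Strain: cln2 rad14 yeast, altered in cell cycle control and DNA damage repair. Read-out: growth inhibition vs vehicle.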

[5] = NCI Yeast Anticancer Drug Screen. Data for the bub3 strain (AID 167); conditions: S. cerevisiae bub3 mutant strain, active compounds read high
Outline: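 Steps: expose the mutant yeast strain to compound; grow alongside vehicle-treated cultures; measure growth; express inhibition against the vehicle cultures.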

[6] = NCI Yeast Anticancer Drug Screen. Data for the mlh1 rad18 strain (AID 175); conditions: S. cerevisiae mlh1 rad18 strain growth inhibition, active compounds read high
Outline: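 A repair-deficient yeast strain is exposed to test compound, and growth is scored relative to vehicle-treated controls.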

[7] = at 5.0 µM (retest, dose inferred, filed as 0.5)
[8] = at 50.0 µM (retest, dose inferred, filed as 5.0)

| Structure (SMILES) | growth inhibition [1, 7] | growth inhibition [1, 8] | growth inhibition ([1]; at 50.0 µM) | growth inhibition [2, 7] | growth inhibition [2, 8] | growth inhibition ([2]; at 50.0 µM) | growth inhibition [3, 7] | growth inhibition [3, 8] | growth inhibition ([3]; at 50.0 µM) | growth inhibition [4, 7] | growth inhibition [4, 8] | growth inhibition ([4]; at 50.0 µM) | growth inhibition [5, 7] | growth inhibition [5, 8] | growth inhibition ([5]; at 50.0 µM) | growth inhibition [6, 7] | growth inhibition [6, 8] | growth inhibition ([6]; at 50.0 µM) |
| --- | --- | --- | --- | --- | --- | --- | --- | --- | --- | --- | --- | --- | --- | --- | --- | --- | --- | --- |
| CCC(C(=O)CCN(C)C)(c1ccccc1)c1ccccc1 | 67% | 99% (active) | 99.5% (active) | 49% | 99% (active) | 99.6% (active) | 80% (active) | 99% (active) | 99.3% (active) | 19% | 99% (active) | 99.3% (active) | 59% | 99% (active) | 99.8% (active) | 80% (active) | 99% (active) | 99.5% (active) |
| O=C(O)C(S(=O)(=O)O)S(=O)(=O)O | 99% (active) | 99% (active) | 99.2% (active) | 54% | 99% (active) | 99.4% (active) | 100% (active) | 99% (active) | 99.1% (active) | 100% (active) | 99% (active) | 99.3% (active) | 99% (active) | 99% (active) | 98.4% (active) | 99% (active) | 99% (active) | 99.3% (active) |
| O=C(/C=C/c1ccc([N+](=O)[O-])o1)N1CCN(Cc2ccccc2)CC1 | 38% | 78% (active) | 75.1% (active) | 33% | 75% (active) | 60% | 55% | 92% (active) | 74% (active) | 35% | 60% | 38.8% | 43% | 75% (active) | 62% | 52% | 91% (active) | 58.6% |
| C=C(CN(C)C)C(=O)c1ccc(OC2OC(COC(C)=O)C(OC(C)=O)C(OC(C)=O)C2OC(C)=O)cc1 (configuration not stated) | -1% | 2% | -5.65% | 0% | 5% | -18.4% | 3% | -43% | -8.8% | 7% | 2% | 10.4% | 15% | 4% | -3.75% | 5% | 2% | -18.9% |
| C=CC(c1ccccc1)[C@@]1(OC(C)=O)C(=O)C(=O)OC1C1COC(C)(C)O1 (some centres not stated) | 62% | 98% (active) | 86.3% (active) | 75% (active) | 98% (active) | 77.7% (active) | 65% | 100% (active) | 88.3% (active) | 30% | 94% (active) | 86.9% (active) | 84% (active) | 100% (active) | 85.1% (active) | 81% (active) | 98% (active) | 90.4% (active) |
| CCOC(=O)C(Cc1cn(S(=O)(=O)c2ccccc2)c2ccccc12)(NC(C)=O)C(=O)OCC | -2% | 17% | 61.8% | -11% | 14% | 17.3% | 8% | 30% | 70% (active) | 15% | 33% | -3.35% | -9% | 21% | 67.7% | 5% | 35% | 75.5% (active) |
| COC(=O)C12OCC34C(CC5C(C)C6=CC(=O)OC6=CC5(C)C3C(O)C1O)OC(=O)C(OC(C)=O)C24 (configuration not stated) | 69% | 99% (active) | 91.6% (active) | 66% | 99% (active) | 93.4% (active) | 63% | 99% (active) | 92.2% (active) | 64% | 99% (active) | 91.7% (active) | 68% | 99% (active) | 92.5% (active) | 79% (active) | 99% (active) | -22% |
| COc1ccc(C2c3cc4c(cc3OC(N3CCCC3)C2C)OCO4)c(OC)c1 (configuration not stated) | -3% | 77% (active) | 94.5% (active) | -5% | 53% | 94.2% (active) | 1% | 74% (active) | 88.2% (active) | -4% | 68% | 71% (active) | -6% | 68% | 87.8% (active) | -3% | 82% (active) | 93.5% (active) |
| Cc1ccc(C2=CC(=O)/C(=C\C(=O)c3ccc(Cl)cc3)O2)cc1 | 31% | 31% | 74.9% (active) | 28% | 28% | 55.5% | 17% | 17% | 71.2% (active) | 38% | 38% | 57% | 22% | 22% | 49.5% | 37% | 37% | 58% |
| CCCCOC(=O)c1cnc[nH]c1=O | 3% | 17% | 0.5% | 2% | 3% | -2.65% | 0% | 8% | 8.15% | 4% | 3% | 10.4% | -5% | 14% | 3.55% | 24% | 12% | 8.65% |
| CC(C)(C)C(=O)OC(N)/C=C/c1ccccc1 (configuration not stated) | 21% | 24% | 1.75% | 15% | 16% | -10.2% | 13% | -36% | 78.8% (active) | 14% | -52% | 36.7% | 7% | -24% | 82.7% (active) | 23% | 24% | -19.9% |
| CCOC(=O)OC(=S)N(C1CCCCC1)C1CCCCC1 | 4% | 58% | 50.5% | 0% | 90% (active) | 16.6% | 5% | 76% (active) | 50.8% | 5% | 58% | 41.4% | -1% | 77% (active) | 61.9% | 1% | 85% (active) | 60.8% |
| O=C1CNC(=O)c2cc(N=Cc3cc(Br)ccc3O)ccc2N1 | 10% | 95% (active) | 82% (active) | 8% | 98% (active) | 62% | 13% | 96% (active) | 93.5% (active) | 2% | 30% | 22.6% | -1% | 95% (active) | 43.4% | 12% | 97% (active) | 71.9% (active) |
| Fc1ccc(NC(=S)SCc2ccccc2)cc1F | 4% | 89% (active) | 97.3% (active) | 2% | 92% (active) | 99% (active) | 5% | 94% (active) | 99.2% (active) | -6% | 81% (active) | 92.5% (active) | 6% | 95% (active) | 89.8% (active) | 0% | 97% (active) | 99.2% (active) |
| [Fe+2].c1cc[cH-]c1.c1ccc(-c2ccc[cH-]2)cc1 | -4% | 29% | 7.6% | -2% | 32% | 23.3% | -6% | 47% | -9.4% | 1% | 16% | 16.9% | 0% | 41% | 74.7% (active) | 1% | 24% | 19% |
| Cc1cc(N=O)c(NO)cc1C | 3% | 29% | 95.8% (active) | 16% | 29% | 79.7% (active) | 6% | 22% | 79.7% (active) | 2% | 16% | 65.7% | 28% | 61% | 92.5% (active) | 18% | 81% (active) | 88.8% (active) |
| Clc1ccc(C(c2ccc(Cl)cc2)c2cncnc2)cc1 | 18% | 96% (active) | 89.8% (active) | 6% | 99% (active) | 90% (active) | 15% | 95% (active) | 89.4% (active) | 10% | 98% (active) | 89.2% (active) | 40% | 97% (active) | 84.2% (active) | 13% | 97% (active) | 86.8% (active) |
| Fc1cccc(NC(=S)SCc2ccc(Cl)cc2)c1 | 20% | 98% (active) | 99.4% (active) | 15% | 98% (active) | 99.7% (active) | 12% | 99% (active) | 99.7% (active) | -6% | 99% (active) | 99.5% (active) | 10% | 98% (active) | 99.5% (active) | 23% | 99% (active) | 99.6% (active) |
| C=C1C(=O)OC2C1CCC(=C)C1CC(O)C(=C)C12 (configuration not stated) | 3% | 44% | 92.2% (active) | 11% | 64% | 94.2% (active) | 0% | 70% (active) | 93.6% (active) | 10% | 39% | 92.4% (active) | 2% | 65% | 92.5% (active) | 8% | 70% (active) | 31.4% |
